Test results as given in the antibiotic and cytotoxicity screens of Wong et al. (2023).
The whole screen tested about 39,000 compounds, of which about 3,300 (8.5%) were called active. The sample holds actives, similar compounds and a random draw of the others, so the mix is not that of the screen.

What follows are compounds tested on HepG2 (assay: cytotoxicity call (relative viability < 0.9)). Settings: 10 µM.

| Compound | cytotoxicity call |
| --- | --- |
| C[C@@H]1CN([C@@H](C)CO)S(=O)(=O)c2ccc(-c3ccc(F)cc3)cc2O[C@H]1CN(C)S(C)(=O)=O | inactive |
| CC(C)CC#Cc1ccc2c(c1)O[C@@H](CN(C)CC1CCOCC1)[C@H](C)CN([C@@H](C)CO)S2(=O)=O | active |
| C[C@@H]1CCCCO[C@@H](CN(C)S(=O)(=O)c2ccc(Cl)cc2)[C@@H](C)CN([C@H](C)CO)C(=O)c2cc(NC(=O)Nc3ccc4c(c3)OCO4)ccc2O1 | inactive |
| C[C@@H]1CCCCO[C@@H](CN(C)S(=O)(=O)c2ccc(Cl)cc2)[C@@H](C)CN([C@H](C)CO)C(=O)c2cc(NC(=O)c3ccncc3)ccc2O1 | inactive |
| COc1ccc(S(=O)(=O)Nc2ccc3c(c2)C(=O)N([C@H](C)CO)C[C@H](C)[C@@H](CN(C)CC2CCCCC2)OCCCC[C@@H](C)O3)cc1 | inactive |
| O=C1O[C@H](c2ccccc2)[C@H](c2ccccc2)N2[C@H]1[C@@H](C(=O)N1CCCCCCC1)[C@]1(C(=O)Nc3ccc(C#CC4=CCCCC4)cc31)[C@H]2c1ccccc1OCCO | inactive |
| C[C@@H]1CN([C@@H](C)CO)S(=O)(=O)c2ccc(C#CC(C)(C)O)cc2O[C@H]1CN(C)Cc1ccccc1 | inactive |
| Cc1noc(C)c1S(=O)(=O)N(C)C[C@H]1OCCCC[C@@H](C)Oc2ccc(N(C)C)cc2C(=O)N([C@@H](C)CO)C[C@@H]1C | inactive |
| C[C@H]1CN([C@@H](C)CO)C(=O)c2cc(C#Cc3ccccc3)cnc2O[C@H]1CN(C)S(=O)(=O)c1ccccc1F | inactive |
| C[C@H](CO)N1C[C@H](C)[C@H](CN(C)C(=O)NC2CCCCC2)OCCCC[C@H](C)Oc2ccc(NS(=O)(=O)c3cccs3)cc2C1=O | inactive |
| O=C(NO)c1ccncc1 | inactive |
| CC1(C)OC2CC3C4CC(F)C5=CC(=O)C=CC5(C)C4C(O)CC3(C)C2(C(=O)CO)O1 (stereo not drawn) | inactive |
| Cc1ccccc1S(=O)(=O)N1C[C@H](O)COC[C@H]2O[C@H](CC(=O)NCc3ccccc3Cl)CC[C@@H]21 | inactive |
| Cc1ccc(S(=O)(=O)N2C[C@H](O)COC[C@H]3O[C@@H](CC(=O)NCc4ccc(Cl)c(Cl)c4)CC[C@@H]32)cc1 | active |
| COc1ccc(S(=O)(=O)N(C)C[C@@H]2Oc3ncc(-c4cccc(OC)c4)cc3C(=O)N([C@H](C)CO)C[C@@H]2C)cc1 | inactive |
| C[C@@H]1CN([C@@H](C)CO)C(=O)c2cc(NC(=O)Nc3ccccc3)ccc2O[C@@H]1CN(C)Cc1ccc(Cl)c(Cl)c1 | active |
| C[C@H](CO)N1C[C@H](C)[C@@H](CN(C)Cc2ccc(C(F)(F)F)cc2)Oc2ccc(NC(=O)Nc3cccc4ccccc34)cc2C1=O | inactive |
| O=C(N/N=C/[C@H](O)[C@@H](O)[C@H](O)[C@H](O)CO)c1ccccc1O | inactive |
| C[C@@H]1CN([C@@H](C)CO)C(=O)Cc2cc(NC(=O)Cc3cn(C)c4ccccc34)ccc2O[C@@H]1CN(C)C(=O)Nc1ccc(C(F)(F)F)cc1 | inactive |
| CC(=O)NCCCS(=O)(=O)O | inactive |
| COc1cc(CN)cc(OC)c1OC | inactive |
| C[C@H]1CN([C@@H](C)CO)C(=O)c2cccc(NC(=O)Nc3ccc4c(c3)OCO4)c2O[C@H]1CN(C)Cc1ccc(C(F)(F)F)cc1 | inactive |
| O=C(N/N=C/[C@H](O)[C@@H](O)[C@H](O)CO)c1ccccc1O | inactive |

| Compound | cytotoxicity call |
| --- | --- |
| COCC#Cc1ccc([C@@H]2[C@@H](CO)N3C(=O)CN(C(=O)CN4CCOCC4)C[C@H]23)cc1 | inactive |
| COc1ccc(NC(=O)Nc2ccc3c(c2)C(=O)N([C@@H](C)CO)C[C@H](C)[C@@H](CN(C)C(=O)Nc2c(C)noc2C)OCCCC[C@H](C)O3)cc1 | inactive |
| C[C@@H]1CN([C@H](C)CO)C(=O)c2cccc(NC(=O)c3nc4ccccc4s3)c2O[C@H]1CN(C)C(=O)Nc1ccc(C(F)(F)F)cc1 | inactive |
| CC/1=C(CCC(=O)O)/C/2=C/c3[nH]c(c(c3CCC(=O)O)C)/C=C/3\N=C(/C=C/4\N=C(\C=C1/N2)C(=C4C)C=C)C(=C3C)C=C | active |
| C[C@@H]1CN([C@@H](C)CO)C(=O)c2cccc(NC(=O)Nc3ccc4c(c3)OCO4)c2O[C@@H]1CN(C)C(=O)Nc1ccc(C(F)(F)F)cc1 | inactive |
| C[C@H](CO)N1C[C@H](C)[C@@H](CN(C)Cc2ccc(-c3ccccc3)cc2)Oc2ccc(NC(=O)Cc3cn(C)c4ccccc34)cc2CC1=O | inactive |
| O=C(C[C@H]1C[C@H]2c3cc(NS(=O)(=O)c4ccc(F)cc4)ccc3O[C@H]2[C@@H](CO)O1)NCc1ccc(Oc2ccccc2)cc1 | inactive |
| C[C@@H]1CN([C@H](C)CO)C(=O)c2cc(C#Cc3ccccc3F)cnc2O[C@H]1CN(C)C(=O)Cc1ccncc1 | inactive |
| C[C@@H]1CN([C@H](C)CO)C(=O)Cc2cc(NC(=O)CCCCCC(=O)Nc3ccccc3N)ccc2O[C@@H]1CN(C)Cc1ccccc1 | inactive |
| C[C@H](CO)N1C[C@H](C)[C@H](CN(C)S(C)(=O)=O)Oc2ccc(NC(=O)CCCCCC(=O)Nc3ccccc3N)cc2CC1=O | inactive |
| CC(C)(C)OC(=O)C[C@@H]1CC=CC[C@H](CC(=O)N[C@@H](CO)Cc2ccccc2)C(=O)N2CCC[C@@H]2COC1=O | inactive |
| C[C@@H](O)[C@H](N)C(=O)N[C@@H](CCCCN)C(=O)N1CCC[C@H]1C(=O)N[C@@H](CCCNC(=N)N)C(=O)O | inactive |
| CN(C)CC#Cc1ccc([C@H]2[C@H](CO)N3C(=O)CN(C(=O)CN(C)C)C[C@@H]23)cc1 | inactive |
| CC(=O)n1cc([C@@H]2C=C(C(=O)NCc3ccccc3)O[C@H](OCc3ccc(CO)cc3)C2)c2ccccc21 | inactive |
| Cc1noc(C)c1NC(=O)N(C)C[C@@H]1OCCCC[C@H](C)Oc2ccc(NC(=O)Nc3cccc4ccccc34)cc2C(=O)N([C@@H](C)CO)C[C@H]1C | inactive |
| CS(=O)(=O)CCNCc1ccc(-c2ccc3ncnc(Nc4ccc(OCc5cccc(F)c5)c(Cl)c4)c3c2)o1 [listing 2 of 2 here] | active |
| NC(=S)CS(=O)(=O)c1ccccn1 | inactive |
| NC(=O)C1(N2CCCCC2)CCN(CCCC(=O)c2ccc(F)cc2)CC1 | inactive |
| Cc1ccc(S(=O)(=O)N(C)C[C@H]2OCCCC[C@@H](C)Oc3ccc(NC(=O)Nc4ccc(C(F)(F)F)cc4)cc3C(=O)N([C@@H](C)CO)C[C@@H]2C)cc1 | active |
| CN1CCCC1c1cccnc1.O=C(O)C(O)C(O)C(=O)O.O=C(O)C(O)C(O)C(=O)O (stereo not drawn) | inactive |
| C[C@@H]1CN([C@H](C)CO)C(=O)Cc2cc(NS(=O)(=O)c3ccc(Cl)cc3)ccc2O[C@@H]1CN(C)Cc1ccc(Cl)c(Cl)c1 | active |
| C[C@@H]1CN([C@H](C)CO)C(=O)c2c(c3ccccc3n2C)-c2ccccc2CO[C@H]1CN(C)C(=O)Nc1cccc(C(F)(F)F)c1 | inactive |
| Cc1ccc(-n2nc(C(C)(C)C)cc2NC(=O)Nc2ccc(OCCN3CCOCC3)c3ccccc23)cc1 | active |

| Compound | cytotoxicity call |
| --- | --- |
| C[C@@H]1CN([C@H](C)CO)C(=O)Cc2cc(NC(=O)c3ccncc3)ccc2O[C@@H]1CN(C)Cc1ccc(Oc2ccccc2)cc1 | inactive |
| CCc1nc2ccc(C(=O)Nc3cccc(OCC(=O)N(C)C)c3)cn2c1N(C)Cc1cc2ccccc2s1 | inactive |
| C=C[C@@H]1C[C@]1(NC(=O)[C@@H]1C[C@@H]2CN1C(=O)[C@H](C(C)(C)C)NC(=O)O[C@@H]1C[C@H]1CCCCCc1nc3ccc(OC)cc3nc1O2)C(=O)NS(=O)(=O)C1CC1 | inactive |
| CC(C)NC(=O)Nc1ccc2c(c1)C(=O)N([C@H](C)CO)C[C@@H](C)[C@H](CN(C)S(=O)(=O)c1ccccc1)O2 | inactive |
| C[C@H](CO)N1C[C@H](C)[C@@H](CN(C)C(=O)Nc2ccc(N3CCN(C)CC3)cc2)OCc2cnnn2CCCC1=O | inactive |
| CCc1nc2ccc(C(=O)NCc3ccc(OC)cc3)cn2c1N(CC)Cc1cccc(Br)c1 | inactive |
| Cc1cn([C@H]2C[C@H](F)[C@@H](CO)O2)c(=O)[nH]c1=O | inactive |
| CS(=O)(=O)CCNCc1ccc(-c2ccc3ncnc(Nc4ccc(OCc5cccc(F)c5)c(Cl)c4)c3c2)o1 [listing 1 of 2 here] | active |
| C[C@@H]1CCCCO[C@@H](CN(C)C(=O)c2ccncc2)[C@H](C)CN([C@@H](C)CO)C(=O)c2cc(NS(C)(=O)=O)ccc2O1 | inactive |
| CC/N=C1\S[C@@H](CC(=O)NC)C(=O)N1CC | inactive |
| Cc1ccc(S(=O)(=O)N(C)C[C@@H]2Oc3ncc(C#Cc4cccc(F)c4)cc3C(=O)N([C@H](C)CO)C[C@@H]2C)cc1 | active |
| C[C@@H]1CN([C@@H](C)CO)C(=O)Cc2cc(NC(=O)c3ccncc3)ccc2O[C@@H]1CN(C)S(=O)(=O)c1ccccc1 | active |
| NNC(=S)NCc1cccs1 | inactive |
| C[C@@H]1CCCCO[C@H](CN(C)C(=O)NC2CCCCC2)[C@@H](C)CN([C@H](C)CO)C(=O)c2cc(NC(=O)Nc3ccc(C(F)(F)F)cc3)ccc2O1 | inactive |
| COc1cc2c(cc1OC)C(=O)C(CC1CCN(Cc3ccccc3)CC1)C2.Cl (stereo not drawn) | inactive |
| Cc1ccc(S(=O)(=O)N(C)C[C@H]2Oc3ccc(NS(=O)(=O)c4cn(C)cn4)cc3CC(=O)N([C@@H](C)CO)C[C@H]2C)cc1 | inactive |
| Cc1cccc(CN2CCN(C(c3ccccc3)c3ccc(Cl)cc3)CC2)c1.Cl.Cl (stereo not drawn) | inactive |
| C[C@@H]1CN([C@@H](C)CO)C(=O)c2cc(NC(=O)CCC(F)(F)F)ccc2O[C@H]1CN(C)Cc1ccc(-c2ccccc2)cc1 | active |
| CC1(C)SC2C(NC(=O)C(N)c3ccc(O)cc3)C(=O)N2C1C(=O)O (stereo not drawn) | inactive |
| CC(=O)N1CCCC(=O)CC1 | inactive |
| COc1cccc(C#Cc2ccc([C@@H]3[C@H]4CN(S(=O)(=O)c5ccccc5C)CC(=O)N4[C@H]3CO)cc2)c1 | inactive |
| O=C(C[C@@H]1CC[C@H]2[C@@H](COC[C@@H](O)CN2S(=O)(=O)c2cccc(Cl)c2)O1)NCc1ccc2c(c1)OCO2 | inactive |
